Source: PubChem BioAssay AID1347419 (Sanford-Burnham Center for Chemical Genomics, 2020)
In all, about 99,000 compounds went through this assay and about 820 (0.83%) were called active. The sample as a whole holds a higher share of actives than the screen did. Values without a mark were called inactive.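 How the source made its calls: active means Z-score of -3 or lower, scaled per plate to the spread of control and sample wells; inactive means z-score above -3.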

Each compound was assayed against Protein-tyrosine kinase 2-beta (Homo sapiens) (UniProt Q14289) (assay: Pyk2 FERM oligomerization blockers – Q293 cells, FERM NanoBiT luminescence, HTS, primary screen (AID 1347419;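 further: the deposit names both 25 µM and 10 µM; negative z-score means lost luminescence so less FERM oligomerization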)). Conditions: active compounds read low.
Set-up: dose or concentration left out as unconfirmed

Sequence of Protein-tyrosine kinase 2-beta (Homo sapiens) (Q14289 whole entry, looked up): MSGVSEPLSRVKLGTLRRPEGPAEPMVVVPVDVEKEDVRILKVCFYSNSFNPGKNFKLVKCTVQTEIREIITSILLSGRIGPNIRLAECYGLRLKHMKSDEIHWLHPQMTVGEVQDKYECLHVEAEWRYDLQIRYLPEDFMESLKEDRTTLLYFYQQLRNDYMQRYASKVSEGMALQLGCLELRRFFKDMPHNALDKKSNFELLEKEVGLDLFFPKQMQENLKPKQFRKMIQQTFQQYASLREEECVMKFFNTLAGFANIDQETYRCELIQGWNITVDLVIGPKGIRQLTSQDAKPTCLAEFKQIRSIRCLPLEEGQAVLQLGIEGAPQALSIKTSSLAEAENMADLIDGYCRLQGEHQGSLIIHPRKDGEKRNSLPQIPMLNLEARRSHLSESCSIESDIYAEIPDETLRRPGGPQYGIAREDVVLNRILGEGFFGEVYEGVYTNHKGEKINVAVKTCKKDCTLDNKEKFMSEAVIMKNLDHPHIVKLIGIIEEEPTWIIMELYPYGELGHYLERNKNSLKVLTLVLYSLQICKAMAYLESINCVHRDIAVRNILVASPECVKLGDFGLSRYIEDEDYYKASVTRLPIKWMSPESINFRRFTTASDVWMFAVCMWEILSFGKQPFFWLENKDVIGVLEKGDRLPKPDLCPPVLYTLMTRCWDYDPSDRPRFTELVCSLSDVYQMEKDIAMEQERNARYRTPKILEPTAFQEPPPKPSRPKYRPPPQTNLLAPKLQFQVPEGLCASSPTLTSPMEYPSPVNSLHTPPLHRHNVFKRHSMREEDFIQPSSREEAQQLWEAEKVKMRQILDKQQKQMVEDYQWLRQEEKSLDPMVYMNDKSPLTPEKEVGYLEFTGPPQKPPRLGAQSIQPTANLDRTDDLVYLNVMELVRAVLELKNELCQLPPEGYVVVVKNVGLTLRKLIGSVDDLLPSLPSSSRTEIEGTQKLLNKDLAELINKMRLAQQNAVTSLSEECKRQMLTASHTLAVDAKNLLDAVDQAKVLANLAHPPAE

Structure (SMILES)	z-score
CN(C)CCCNC(=S)NCc1ccc(Cl)cc1	0.46
C=CCOC(=O)C1=C(C)NC(C)=C(C(=O)OCC=C)C1c1cccs1	-3.93 (active)
N#Cc1c(N)nc2c3c(sc(=N)c2c1N)NC(=O)CC3c1ccccc1Cl (stereo unspecified)	-3.47 (active)
CC(C)(C)NC(=O)c1cccc(NC(=O)Cc2ccc(Br)cc2)c1	-0.17
COC(=O)c1ccc(NC(=O)c2ccccc2NS(=O)(=O)c2ccccc2)cc1	-3.71 (active)
FC(F)(F)c1cc(-c2ccco2)nc(NCc2ccc(Cl)cc2)n1	0.02
COc1ccccc1Oc1ccc(N/C=C2/CCCC2=O)cc1	0.42
S=C1Nc2cc(Cl)ccc2Sc2ccccc21	-0.5
Cc1ccc(C(=O)COC(=O)c2cccc(N3C(=O)c4c(C)nc5ccccc5c4C3=O)c2)cc1C	0.74
COc1ccc(-c2nn3c(-c4ccccc4)nnc3s2)cc1OC	-1.25
CCC(C)(C)n1nnnc1C(c1cccs1)N1CCN(Cc2ccccc2)CC1 (stereo unspecified)	0.51
CC1(C)C/C(=C(/C#N)C(N)=O)CCO1	-3.62 (active)
Cc1nonc1C(=O)N/N=C/c1ccc(O)cc1	0.67
O=C(Cn1cc(C(=O)c2cccs2)c2ccccc21)NCc1cccs1	-3.3 (active)
Cn1c(=O)c2cn(-c3cccc4ccccc34)cc2n(C)c1=O	-3.24 (active)
CC(=O)Nc1ccc(SCC(=O)Nc2ccccc2Oc2ccccc2)cc1	-1.74
CC1(C)Cc2cccc(OCC(=O)N3CCN(c4ccc([N+](=O)[O-])cc4)CC3)c2O1	-1.19
CCOc1cccc(-c2nn3c(-c4ccccn4)nnc3s2)c1	-1.53
CC(C)C(=O)Nc1ccc2c3c(cccc13)CC2	-0.27
Cc1ccccc1NC(=O)c1ccccc1NS(=O)(=O)c1cccc2cccnc12	-1.55
COCCNC(=O)Cn1cc(C(=O)c2cccs2)c2ccccc21	-0.12

Structure (SMILES)	z-score
CN(C)c1ccc(/C=C2\NC(=S)N(Cc3ccccc3)C2=O)cc1	-3.38 (active)
O=C(Nc1ccccc1)c1cc2ccccc2[nH]1	0.86
Cc1cc2c(c(=O)n1Cc1ccco1)C(c1ccccc1)C(C#N)=C(N)O2 (stereo unspecified)	1.13
CCC(C)(C)n1nnnc1C(c1ccccc1OC)N1CCSCC1 (stereo unspecified)	-0.08
COc1cc(C(=O)NC(=S)NCc2ccco2)cc(OC)c1OC	0.39
CCOc1ccc(NC(=O)CSc2nc3ccccc3c(=O)n2Cc2cccs2)cc1	0.79
Cc1cccc(N2CCN(C(=O)c3cccc(S(=O)(=O)N4CCc5ccccc5C4)c3)CC2C)c1 (stereo unspecified)	0.72
COc1cc(-c2cc(C(=O)OCC(=O)Nc3ccc4c(c3)OCO4)c3ccccc3n2)cc(OC)c1OC	-0.31
COc1cc(C(=O)Nc2oc(-c3ccccc3)c(-c3ccccc3)c2C#N)cc(OC)c1OC	-3.42 (active)
COc1ccc2[nH]c3ccc(OC)cc3c2c1	-0.72
COc1cccc(-c2ccc(C#N)c(SCC(=O)NCCc3ccc(Cl)cc3)n2)c1	-0.01
O=C(Nc1ccc(-c2nnc(-c3ccccc3)o2)cc1)c1ccc(Br)o1	0.72
Cc1ccccc1-n1c(SCC(=O)NCc2cccs2)nnc1-c1ccncc1	-0.72
CCCn1nc(NS(=O)(=O)c2ccccc2)c2cc3cc(C)ccc3nc21	-0.3
CCOC(=O)CC(=O)CSc1nc(-c2ccccc2)cc(-c2ccc(Cl)cc2)c1C#N	-0.86
COc1ccc(-c2ccc(Nc3ccc(S(=O)(=O)N4CCCC4)cc3)nn2)cc1OC	-3.54 (active)
CSc1nc(N)c(C#N)c(-c2ccccc2Cl)c1C#N	-2.52
CCn1c(/C=C/Nc2ccccc2)[n+](CC)c2ccc(C(=O)OCC(F)(F)F)cc21	1.39
CCCCCCc1cc2cc(-c3nnc(-c4ccccc4)o3)c(=O)oc2cc1O	-3.06 (active)
O=C1c2ccccc2C2=Nc3ccccc3SC(c3ccccc3F)C12 (stereo unspecified)	-4.39 (active)
CN1CCN(c2ccc(NC(=O)COc3ccc(Cl)cc3Cl)cc2)CC1	-0.4

Structure (SMILES)	z-score
COc1ccc(-c2cc(C(F)(F)F)nc(SCC(=O)Nc3ccc4c(c3)OCO4)n2)cc1OC	-0.25
CC(C)(C)C1C/C(=C/c2ccco2)C(=O)/C(=C/c2ccco2)C1 (stereo unspecified)	0.6
CC1=C(C(=O)Nc2cc(C)ccn2)C(c2cnn(C)c2)C2=C(CC(c3ccccc3)CC2=O)N1 (stereo unspecified)	1.36
COC(=O)c1c(NC(=O)CN2CCN(S(=O)(=O)c3ccccc3[N+](=O)[O-])CC2)sc2c1CCC(C)C2 (stereo unspecified)	0.28
COC(=O)c1cc(NC(=O)Cc2ccccc2[N+](=O)[O-])ccc1Cl	-0.53
COc1ccc(OC)c(-n2cc3c(=O)n(C)c(=O)n(C)c3c2)c1	-0.75
COc1ccc(CCn2nnnc2C(c2ccccc2)N2CCN(C)CC2)cc1OC (stereo unspecified)	0.7
CCCC(=O)Nc1ccccc1N1CCN(C(=O)c2ccccc2)CC1	-1.16
COc1ccc(-c2cn(-c3ccc(OC)cc3)c(=S)[nH]2)cc1	0.64
COC(=O)c1cc(C(=O)CSc2nc(C)cc(C)n2)ccc1O	-0.22
N#CC(C(N)=O)=C1CCC2(CC1)OCCCCO2	0.83
CCCCNC(=O)CCn1c(=O)c2ccccc2n(Cc2cc(C)ccc2C)c1=O	1.04
COC(=O)c1sccc1NC(=O)c1cc(OC)c(OC)c(OC)c1	-0.79
COc1cccc(NC(=O)c2nn(C34CC5CC(CC(C5)C3)C4)cc2[N+](=O)[O-])c1	-0.19
COc1cc(OC)nc(N/N=C(\c2ccccc2)c2ccncc2)n1	2.22
COc1ccc(C(=O)NNS(=O)(=O)c2ccc(C)cc2)cc1	-0.21
CCc1ccc(Oc2coc3cc(OC(=O)c4cc5ccccc5oc4=O)ccc3c2=O)cc1	-2.06
COc1ccc(S(=O)(=O)Nc2ccc(S(=O)(=O)N3CCCCC3)cc2)cc1OC	-1.09
COC(=O)c1ccccc1NC(=O)c1ccccc1NS(C)(=O)=O	0.05
